Bioluminescence data for 52 compounds are collected here from the supplement of paper PMC10811239.

Assay in all cases: bioluminescence (viable cell) signal fold change after vs before treatment, normalised to DMSO (ratio); higher = more tumour cell growth / less inhibition
Common to all, as to details: 10 µM; treatment time 6 days

In experiment [1] the test system is LEGO organoid PT (PTEN-/-; TP53-/-). Here is the method:
(§1)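 Luc2-labelled iPSC-derived glioblastoma-like organoids (LEGOs, genotypes PT = PTEN-/-;TP53-/-, PTCC = plus CDKN2A/B-/-, PTN = plus NF1-/-) were treated with 10 uM drug for 6 days (applied every other day) at 37 C. Bioluminescence imaging was done before treatment and 2 days after the last dose. BLI signals were normalised to the DMSO control on the same day and then to the pre-treatment signal (N=3).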

Experiment [2] relates to LEGO organoid PTCC (PTEN-/-; TP53-/-; CDKN2A-/-; CDKN2B-/-). As for the experimental part:
as §1

Experiment [3] concerns LEGO organoid PTN (PTEN-/-; TP53-/-; NF1-/-). Here is the method: as §1

For `Cc1nc2n(c(=O)c1CCN1CCC(c3noc4cc(F)ccc34)CC1)CCCC2` [Risperidal], the bioluminescence in experiment [1] came out at 1.57; in experiment [2], 1.93; in experiment [3] it was 1.31.
The like results for `CN(C)CCc1c[nH]c2ccc(CS(=O)(=O)N3CCCC3)cc12.O=C(O)CC(O)C(=O)O` [Almotriptan Malate] were, in that order, 1.74, 0.868 and 0.959.
As for `CC[C@]1(O)C[C@H]2C[N@](CCc3c([nH]c4ccccc34)[C@@](C(=O)OC)(c3cc4c(cc3OC)N(C=O)[C@H]3[C@@](O)(C(=O)OC)[C@H](OC(C)=O)[C@]5(CC)C=CCN6CC[C@]43[C@@H]65)C2)C1.O=S(=O)(O)O` [Vincristine sulfate], the bioluminescence in experiment [1] is 0.224; in experiment [2] it was 2.47; in experiment [3] it was 0.8.
The like results for `CNCCCN1c2ccccc2CCc2ccccc21.Cl` [Desipramine hydrochloride] were, in that order, 0.858, 0.744 and 1.22.
For the compound `Cl.O=C1CC2(CCCC2)CC(=O)N1CCCCN1CCN(c2ncccn2)CC1` [Buspirone hydrochloride], the figures for the bioluminescence in experiment [1], in experiment [2] and in experiment [3] were 1.22, 1.47 and 0.759, respectively.
The like results for `Nc1nc2c(ncn2COC(CO)CO)c(=O)[nH]1` [Ganciclovir] were, in that order, 4.35, 1.62 and 2.38.
Consider `CCCCOc1ccc(C(=O)CCN2CCCCC2)cc1.Cl` [Dyclonine hydrochloride], for which the bioluminescence in experiment [1] came to 0.967; in experiment [2], 1.03; in experiment [3], 1.13.
In the case of `Cl.O[C@@H](c1cc(C(F)(F)F)nc2c(C(F)(F)F)cccc12)[C@H]1CCCCN1` [Mefloquine hydrochloride], the bioluminescence in experiment [1] came out at 0.499; in experiment [2], 0.922; in experiment [3] it was 0.359.
With `CC1(C)O[C@@H]2[C@@H](CO[C@@]3(COS(N)(=O)=O)OC(C)(C)O[C@@H]23)O1` [Topiramate], the bioluminescence in experiment [2] came to 1.62; in experiment [3], 5.65.
The like results for `Cl.CN(C)CC\C=C1\c2ccccc2CCc2ccccc12` [Amitriptyline hydrochloride] were, in that order, 0.794 and 1.12.
The corresponding values for `Cc1cc2c(s1)Nc1ccccc1N=C2N1CCN(C)CC1` [Olanzapine] are 0.712 and 1.81.
As for `COc1c(N2CCNC(C)C2)c(F)cc2c(=O)c(C(=O)O)cn(C3CC3)c12` (configuration not stated) [Gatifloxacin], the results for the bioluminescence in experiment [2] and in experiment [3] were 0.933 and 4.79, respectively.
`Nc1ccn([C@@H]2CS[C@H](CO)O2)c(=O)n1` [Lamivudine]: the values for the bioluminescence in experiment [2] and in experiment [3] were 0.674 and 1.2, respectively.
For `Cc1cc(C)nc(NS(=O)(=O)c2ccc(N)cc2)n1` [Sulfamethazine], the bioluminescence came out at 0.645 in experiment [2] and 1.03 in experiment [3].
The corresponding values for `CC(C)(S)[C@@H](N)C(=O)O` [d-penicillamin] are 0.914 and 1.11.
`C=C/C=C/C[C@@H](C)[C@@H](O)[C@H]1C(=O)N[C@@H](CC)C(=O)N(C)CC(=O)N(C)[C@@H](CC(C)C)C(=O)N[C@@H](C(C)C)C(=O)N(C)[C@@H](CC(C)C)C(=O)N[C@@H](C)C(=O)N[C@H](C)C(=O)N(C)[C@@H](CC(C)C)C(=O)N(C)[C@@H](CC(C)C)C(=O)N(C)[C@@H](C(C)C)C(=O)N1C` [Voclosporin]: the bioluminescence was 0.723 in experiment [2] and 0.446 in experiment [3].
As to `COc1cc2c(cc1OC)C(=O)C(CC1CCN(Cc3ccccc3)CC1)C2` (configuration not stated) [Donepezil], the bioluminescence amounted to 0.645 in experiment [2] and 1.1 in experiment [3].
As to `C#CCN[C@@H]1CCc2ccccc21.CS(=O)(=O)O` [Rasagiline Mesylate], the bioluminescence worked out at 2.02 in experiment [2] and 1.25 in experiment [3].
Regarding `CCOc1nc2cccc(C(=O)OC(C)OC(=O)OC3CCCCC3)c2n1Cc1ccc(-c2ccccc2-c2nn[nH]n2)cc1` (configuration not stated) [Candesartan Cilexetil], the bioluminescence in experiment [2] is 1.17; in experiment [3], 1.04.
The like results for `COc1cc2c(cc1OC)C(=O)C(CC1CCN(Cc3ccccc3)CC1)C2.Cl` (configuration not stated) [Donepezil HCl] were, in that order, 0.812 and 0.746.
The like results for `O=C([O-])CCCc1ccccc1.[Na+]` [Sodium Phenylbutyrate] were, in that order, 0.911 and 3.02.
The like results for `CN=C(NC#N)NCCSCc1nc[nH]c1C` [Cimetidine] were, in that order, 2.25 and 1.65.
Regarding `O.O.O.O.O.O.O.O=C1CN(/N=C/c2ccc(-c3ccc([N+](=O)[O-])cc3)o2)C(=O)[N-]1.O=C1CN(/N=C/c2ccc(-c3ccc([N+](=O)[O-])cc3)o2)C(=O)[N-]1.[Na+].[Na+]` [Dantrolene sodium hemiheptahydrate], the bioluminescence in experiment [2] worked out at 2.4; in experiment [3] it was 2.84.
The corresponding values for `COc1ccc(Cl)cc1C(=O)NCCc1ccc(S(=O)(=O)NC(=O)NC2CCCCC2)cc1` [Glyburide] are 1.51 and 1.61.
The like results for `C[C@@H](Oc1cc(-c2cnn(C3CCNCC3)c2)cnc1N)c1c(Cl)ccc(F)c1Cl` [Crizotinib] were, in that order, 0.43 and 0.303.
The like results for `CCC1(C)CC(=O)NC1=O` (configuration not stated) [Ethosuximide] were, in that order, 0.668 and 0.778.
As for `COc1cc2ncnc(Nc3ccc(F)c(Cl)c3)c2cc1NC(=O)/C=C/CN1CCCCC1` [Dacomitinib], the bioluminescence was 0.0502 in experiment [2] and 0 in experiment [3].
On to `Cc1cn([C@H]2C=C[C@@H](CO)O2)c(=O)[nH]c1=O` [Stavudine], for which the results for the bioluminescence in experiment [2] and in experiment [3] were 0.83 and 0.812, respectively.
Regarding `CC(C)(C)c1cc(C(C)(C)C)c(NC(=O)c2c[nH]c3ccccc3c2=O)cc1O` [Ivacaftor], the bioluminescence was 0.191 in experiment [2] and 0.603 in experiment [3].
The like results for `Cl.Clc1cccc(Cl)c1NC1=NCCN1` [Clonidine hydrochloride] were, in that order, 1.29 and 0.76.
For the compound `CN(C)CCC=C1c2ccccc2COc2ccccc21.Cl` [Doxepin hydrochloride], the results for the bioluminescence in experiment [2] and in experiment [3] were 1.05 and 0.742, respectively.
The corresponding values for `O=C(CCCN1CCC(O)(c2ccc(Cl)cc2)CC1)c1ccc(F)cc1` [Haloperidol] are 0.956 and 0.771.
The corresponding values for `CO[C@H]1C(=O)[C@]2(C)[C@@H](OC)C[C@H]3OC[C@@]3(OC(C)=O)[C@H]2[C@H](OC(=O)c2ccccc2)[C@]2(O)C[C@H](OC(=O)[C@H](O)[C@@H](NC(=O)OC(C)(C)C)c3ccccc3)C(C)=C1C2(C)C` [Cabazitaxel] are 7.3 and 0.429.
Turning to `Nc1nc(NC2CC2)c2ncn([C@H]3C=C[C@@H](CO)C3)c2n1.Nc1nc(NC2CC2)c2ncn([C@H]3C=C[C@@H](CO)C3)c2n1.O=S(=O)(O)O` [Abacavir sulfate], the bioluminescence in experiment [2] is 1.28; in experiment [3], 1.95.
The like results for `CC(C)CN(C[C@@H](O)[C@H](Cc1ccccc1)NC(=O)O[C@H]1CCOC1)S(=O)(=O)c1ccc(N)cc1` [Amprenavir] were, in that order, 0.498 and 0.695.
Take `Cl.N=C1CCCN1Cc1[nH]c(=O)[nH]c(=O)c1Cl` [Tipiracil hydrochloride]: the bioluminescence in experiment [2] was determined as 1.21; in experiment [3], 0.848.
The like results for `COc1cc(C(=O)NCc2ccc(OCCN(C)C)cc2)cc(OC)c1OC.Cl` [Trimethobenzamide hydrochloride] were, in that order, 0.906 and 0.646.
On to `CN1[C@@H]2CCC[C@H]1C[C@@H](NC(=O)c1nn(C)c3ccccc13)C2.Cl` [Granisetron hydrochloride], for which the results for the bioluminescence in experiment [2] and in experiment [3] were 0.701 and 1.92, respectively.
On to `C[C@H](Cn1cnc2c(N)ncnc21)OCP(=O)(O)O` [Tenofovir], for which the bioluminescence in experiment [2] came to 3.69; in experiment [3], 1.12.
Take `C[C@]12C=CC(=O)C=C1CC[C@@H]1[C@@H]2[C@@H](O)C[C@@]2(C)[C@H]1CC[C@]2(O)C(=O)CO` [Prednisolone]: the bioluminescence turned out to be 1.29 in experiment [2] and 1.71 in experiment [3].
The corresponding values for `CCN(CC)C(=O)[C@]1(c2ccccc2)C[C@@H]1CN.Cl` [Milnacipran hydrochloride] are 1.02 and 2.39.
For the compound `CCCC(CCC)C(=O)O` [Valproic Acid], the bioluminescence in experiment [2] turned out to be 0.784; in experiment [3] it was 0.834.
The corresponding values for `CS(=O)(=O)OCCCCOS(C)(=O)=O` [Busulfan] are 1.3 and 2.3.
As to `CN(C)C(=N)NC(=N)N.Cl` [Metformin hydrochloride], the bioluminescence is 1.27 in experiment [2] and 1.35 in experiment [3].
Take `CCc1cc2c(cc1N1CCC(N3CCOCC3)CC1)C(C)(C)c1[nH]c3cc(C#N)ccc3c1C2=O` [Alectinib]: the bioluminescence was found to be 2.57 in experiment [2] and 0.961 in experiment [3].
The corresponding values for `N[C@@H](Cc1ccc(O)c(O)c1)C(=O)O` [Levodopa] are 1.76 and 1.33.
The like results for `CCn1c(=O)c2c(nc(/C=C/c3ccc(OC)c(OC)c3)n2C)n(CC)c1=O` [Istradefylline] were, in that order, 3.38 and 6.31.
The like results for `Nc1nc2ccc(OC(F)(F)F)cc2s1` [Riluzole] were, in that order, 1.26 and 1.01.
With `CNC(=O)c1cc(Oc2ccc(NC(=O)Nc3ccc(Cl)c(C(F)(F)F)c3)cc2)ccn1` [Sorafenib], the results for the bioluminescence in experiment [2] and in experiment [3] were 0.105 and 0.285, respectively.
In the case of `CCCN(CCC)S(=O)(=O)c1ccc(C(=O)O)cc1` [Probenecid], the bioluminescence in experiment [2] came out at 1.41; in experiment [3] it was 1.62.
For the compound `C/C=C(/C)C(=O)O[C@H]1C(C)=C[C@]23C(=O)[C@@H](C=C(CO)[C@@H](O)[C@]12O)[C@H]1[C@@H](C[C@H]3C)C1(C)C` [Ingenol Mebutate], the bioluminescence is 1.37 in experiment [2] and 2.33 in experiment [3].
In the case of `CCN(CC)CC(=O)Nc1c(C)cccc1C.Cl` [Lidocaine hydrochloride], the bioluminescence in experiment [2] came to 1.11; in experiment [3] it was 1.08.
